Common to all, as to test: NCI-60 one-dose screen, 48 h (100 = growth as untreated, 0 = no growth, -100 = all killed)
What all share (details): 10 µM unless noted

Test [1] relates to RPMI-8226 leukemia.
The test system of test [2] is OVCAR-8 ovarian.
For test [3], the system named is OVCAR-5 ovarian.
In test [4] the test system is OVCAR-4 ovarian.
Test [5] concerns SK-OV-3 ovarian.
The test system of test [6] is IGROV1 ovarian.
The subject of test [7] is OVCAR-3 ovarian.
In test [8] the test system is HS 578T breast.
The test system of test [9] is NCI/ADR-RES ovarian.
For test [10], the system named is T-47D breast.
The test system of test [11] is BT-549 breast.
The subject of test [12] is MDA-MB-435 melanoma.
Test [13] has as its system SW-620 colon.
Test [14] concerns MCF7 breast.
Test [15] relates to HCT-116 colon.
Test [16] has as its system KM12 colon.
In test [17] the test system is HCC-2998 colon.

This is part of a sample that, as a whole, favours compounds with a hit. Of some 83,000 tested, about 20% had one in any assay.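 Cell lines were cultured in 96-well plates, exposed to a single compound concentration, and assessed for percent growth 48 hours later.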 Unmarked numbers belong to inactive results. Calls of active or inactive are those of the source. Rule for the calls: active = growth percent below 10; inactive = the rest.

The text below walks through data of PubChem BioAssay (NCI).

For the molecule `N#Cc1cccc(/C=C(/C(=O)c2ccccc2)c2ccccc2)c1`, the growth is -4.62% (active) in test [1]; 20.4% in [2]; 80.4% in [3]; 50.9% in test [4]; 110% in test [5]; 73.8% in test [6]. The growth was 36.4% in test [7]; 55.4% in test [8]; 40.1% in test [9]; 74.4% in test [10]; 26.7% in test [11]; 8.38% (active) in test [12]. The growth in [13] is 7.39% (active); in test [14], 9.11% (active); in test [15], 25.6%; in test [16], 22.3%.
Regarding `COc1ccc(OC)c(NC(=O)c2cc3oc4ccccc4c3cc2O)c1`, the growth in test [1] is 53.4%; in test [2] it was 86.7%; in test [3], 103%; in test [4], 91.4%; in test [5], 81.1%; in [6], 56.1%. Moreover, the growth in test [7] was 137%; in [8], 84.6%; in test [9], 88.6%; in test [10], 74.4%; in test [11], 89.1%; in test [12], 105%. Besides, the growth in [13] was 104%; in test [14], 83.3%; in test [15], 106%; in test [16] it was 99.5%.
With `CCCCCCC/C(=N\N=C(N)N)c1ccc(O)cc1`, the growth was 11% in [1]; 60.4% in [2]; 58.3% in test [3]; 36.2% in [4]; 46.8% in test [5]; 33.6% in [6]. In addition, the growth in test [7] was 35.8%; in test [8] it was 57.3%; in test [9] it was 69.9%; in test [10] it was -31.6% (active); in test [11] it was 46.9%; in test [12], 41.6%. Moreover, the growth in test [13] is 49%; in [14], -21.8% (active); in test [15], 18.3%; in [16] it was 48.8%.
With `Cc1cc(C(C)(C)c2cc(C)c(O)c(CN(C)C)c2)cc(CN(C)C)c1O`, the growth in [1] was 84.1%; in [2], 89.4%; in [3] it was 102%; in test [4] it was 99.1%; in test [5], 104%; in test [6], 78.9%. Moreover, the growth in [7] was 85.7%; in test [8], 76.1%; in test [9], 95.7%; in [10] it was 107%; in [11], 84.5%; in [12], 78.1%. The growth in [13] is 92.7%; in [14] it was 96.4%; in test [15], 55.1%; in [16], 101%.
As for `Cc1cc(N2CCOCC2)nc(N2CCOCC2)n1`, the growth in [1] is 99.2%; in test [2], 104%; in test [3], 99.7%; in test [4], 93.9%; in [5], 99.2%; in test [6], 76.6%. Further, the growth is 107% in test [7]; 95.4% in test [8]; 96.3% in [9]; 98% in test [10]; 73.6% in test [11]; 96.4% in [12]. The growth is 102% in [13], 90.7% in [14], 92.2% in test [15] and 107% in [16].
`C[C@@H]1CC[C@H]2[C@@H](C)C(O)O[C@@H]3O[C@]4(C)CC[C@@H]1[C@]32OO4` (some centres undefined): the growth is 3.35% (active) in test [1]; 19.2% in [2]; 26.5% in test [3]; 40.2% in test [4]; 95.4% in test [5]; 38.9% in test [6]. Further, the growth is 30.1% in test [7]; 46.4% in test [8]; 9.21% (active) in [9]; 36.3% in test [10]; 32.3% in [11]; 2.52% (active) in [12]. The growth was 17.5% in test [13], 8.03% (active) in test [15], 41.3% in [17] and 18.3% in test [16].
With `CCC1(c2ccccc2)Oc2ccccc2-n2c(C#N)c3ccccc3c2C1=O` (centres undefined), the growth in [1] is 92.6%; in [2] it was 98.4%; in test [3] it was 108%; in test [4], 99.8%; in [5], 91.4%; in test [6] it was 93.9%. Besides, the growth in test [7] is 103%; in [8], 105%; in test [9], 95.6%; in [10], 91.7%; in test [11] it was 104%; in test [12], 106%. In addition, the growth in [13] is 107%; in test [14] it was 85.1%; in test [15], 86.7%; in test [16], 102%.
Take `COc1ccc(C2CC(c3ccc(OC)c(OC)c3)=NN2C(=O)c2cc(OC)c(OC)c(OC)c2)cc1` (centres undefined): the growth in test [1] was 50.2%; in [2], 34.2%; in [3], 66.5%; in test [4] it was 58.8%; in test [5], 30.3%; in test [6], 31.5%. In addition, the growth in [7] is -45.1% (active); in test [8], -14% (active); in test [9], 13%; in [10], 36.4%; in [11] it was 27.6%; in test [12], -26.6% (active). Moreover, the growth is 20.9% in [13], 20.6% in test [15], 61.1% in [17] and 16.2% in test [16].
Turning to `c1cncc(CNc2ccccc2-c2nnc(Nc3ccc4c(c3)OCO4)o2)c1`, the growth was 27.5% in test [1]; 26.1% in test [2]; 25.2% in [3]; 36.3% in test [4]; -3.15% (active) in test [5]; 25.2% in [6]. Also, the growth was -22% (active) in test [7]; 35.4% in test [8]; 19.4% in test [9]; 43.5% in [10]; 39.2% in test [11]; -28% (active) in [12]. In addition, the growth was 30.6% in test [13], 9.29% (active) in test [14], 8.54% (active) in test [15] and 3.86% (active) in [16].
